The list shows a part of the results. Calls of active or inactive are those of the source.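 The calls were made as follows, unless noted: active = mean inhibition above 46.68%, the untreated control wells mean plus 3 SD; inactive = the rest.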 Bridge positions count the residues as written; N and C are the ends. Square brackets hold non-standard residues; d marks the D form. Peptide text beside a SMILES is read from it.
Tests used:
[1] = target: Nuclear receptor coactivator 3 (Homo sapiens) (UniProt Q9Y6Q9); assay: SRC3 coactivator transcriptional activity inhibitors, confirmation, cell-based, luminescence, quadruplicate (AID 588792;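 active = mean inhibition over 43.08%, the solvent-only control mean plus 3 SD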;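 also: 0% = DMSO treated cells and 100% = gossypol at 36 µM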); settings: HEK293 GAL4-SRC3 luciferase reporter, at 3.6 µM, stronger effect = higher value
Sequence of Nuclear receptor coactivator 3 (Homo sapiens) (Q9Y6Q9 whole entry, looked up, the tested form may be a part): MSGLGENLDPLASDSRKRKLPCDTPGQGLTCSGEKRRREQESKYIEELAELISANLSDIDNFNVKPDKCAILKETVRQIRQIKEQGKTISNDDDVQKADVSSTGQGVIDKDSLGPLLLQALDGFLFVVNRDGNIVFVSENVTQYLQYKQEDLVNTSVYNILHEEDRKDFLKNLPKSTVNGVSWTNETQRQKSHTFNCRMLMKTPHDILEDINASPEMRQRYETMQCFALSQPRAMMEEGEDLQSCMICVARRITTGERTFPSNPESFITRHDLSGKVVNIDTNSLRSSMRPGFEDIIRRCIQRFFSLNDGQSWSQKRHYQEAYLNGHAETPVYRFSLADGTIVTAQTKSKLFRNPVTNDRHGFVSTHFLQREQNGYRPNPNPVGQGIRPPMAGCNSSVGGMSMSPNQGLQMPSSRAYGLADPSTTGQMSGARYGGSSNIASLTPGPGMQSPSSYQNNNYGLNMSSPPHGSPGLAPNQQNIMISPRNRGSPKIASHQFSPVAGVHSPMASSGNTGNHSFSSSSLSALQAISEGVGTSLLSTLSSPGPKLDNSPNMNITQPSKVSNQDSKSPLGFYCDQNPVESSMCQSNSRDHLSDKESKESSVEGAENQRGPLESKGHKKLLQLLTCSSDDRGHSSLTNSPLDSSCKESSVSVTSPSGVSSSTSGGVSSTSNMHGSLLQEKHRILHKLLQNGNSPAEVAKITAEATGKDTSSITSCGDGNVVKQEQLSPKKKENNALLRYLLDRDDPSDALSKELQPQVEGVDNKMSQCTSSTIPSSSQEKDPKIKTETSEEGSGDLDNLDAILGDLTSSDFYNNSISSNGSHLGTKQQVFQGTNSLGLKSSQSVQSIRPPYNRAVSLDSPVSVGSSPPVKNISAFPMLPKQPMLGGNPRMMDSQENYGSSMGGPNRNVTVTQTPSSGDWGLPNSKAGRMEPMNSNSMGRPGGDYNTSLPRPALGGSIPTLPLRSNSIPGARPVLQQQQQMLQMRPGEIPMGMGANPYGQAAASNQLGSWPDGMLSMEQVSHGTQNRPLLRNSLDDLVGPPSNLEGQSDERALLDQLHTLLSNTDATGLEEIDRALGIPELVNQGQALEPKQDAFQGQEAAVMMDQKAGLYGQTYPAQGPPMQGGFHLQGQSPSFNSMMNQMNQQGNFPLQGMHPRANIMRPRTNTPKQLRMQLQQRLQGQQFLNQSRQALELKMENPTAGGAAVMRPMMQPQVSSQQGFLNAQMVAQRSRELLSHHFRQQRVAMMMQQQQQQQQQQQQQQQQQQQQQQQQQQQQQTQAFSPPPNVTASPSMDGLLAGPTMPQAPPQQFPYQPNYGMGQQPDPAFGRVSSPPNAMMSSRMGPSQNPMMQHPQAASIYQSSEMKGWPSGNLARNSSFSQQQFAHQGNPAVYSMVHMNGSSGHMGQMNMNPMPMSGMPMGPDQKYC

[2] = system: transactivating tegument protein VP16 (Human herpesvirus 1), Gal4-VP16 luciferase reporter; assay: VP16 transactivation inhibitors, counter-screen for SRC3 inhibitor project, cell-based, luminescence, high throughput (AID 588794; in the data active = inhibition above about 30%); settings: mammalian cells, VP16-driven luciferase reporter luminescence; at 3.6 µM; stronger effect = higher value
[3] = target: Nuclear receptor coactivator 1 (Homo sapiens) (UniProt Q15788); assay: SRC1 coactivator transcriptional activity inhibitors, confirmation, cell-based, luminescence, quadruplicate (AID 588820); settings: HEK293 GAL4-SRC1 luciferase reporter, at 3.6 µM, stronger effect = higher value;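 also: 0% = DMSO wells and 100% = gossypol 36 µM treated wells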
Sequence of Nuclear receptor coactivator 1 (Homo sapiens) (Q15788 whole entry, looked up, the tested form may be a part): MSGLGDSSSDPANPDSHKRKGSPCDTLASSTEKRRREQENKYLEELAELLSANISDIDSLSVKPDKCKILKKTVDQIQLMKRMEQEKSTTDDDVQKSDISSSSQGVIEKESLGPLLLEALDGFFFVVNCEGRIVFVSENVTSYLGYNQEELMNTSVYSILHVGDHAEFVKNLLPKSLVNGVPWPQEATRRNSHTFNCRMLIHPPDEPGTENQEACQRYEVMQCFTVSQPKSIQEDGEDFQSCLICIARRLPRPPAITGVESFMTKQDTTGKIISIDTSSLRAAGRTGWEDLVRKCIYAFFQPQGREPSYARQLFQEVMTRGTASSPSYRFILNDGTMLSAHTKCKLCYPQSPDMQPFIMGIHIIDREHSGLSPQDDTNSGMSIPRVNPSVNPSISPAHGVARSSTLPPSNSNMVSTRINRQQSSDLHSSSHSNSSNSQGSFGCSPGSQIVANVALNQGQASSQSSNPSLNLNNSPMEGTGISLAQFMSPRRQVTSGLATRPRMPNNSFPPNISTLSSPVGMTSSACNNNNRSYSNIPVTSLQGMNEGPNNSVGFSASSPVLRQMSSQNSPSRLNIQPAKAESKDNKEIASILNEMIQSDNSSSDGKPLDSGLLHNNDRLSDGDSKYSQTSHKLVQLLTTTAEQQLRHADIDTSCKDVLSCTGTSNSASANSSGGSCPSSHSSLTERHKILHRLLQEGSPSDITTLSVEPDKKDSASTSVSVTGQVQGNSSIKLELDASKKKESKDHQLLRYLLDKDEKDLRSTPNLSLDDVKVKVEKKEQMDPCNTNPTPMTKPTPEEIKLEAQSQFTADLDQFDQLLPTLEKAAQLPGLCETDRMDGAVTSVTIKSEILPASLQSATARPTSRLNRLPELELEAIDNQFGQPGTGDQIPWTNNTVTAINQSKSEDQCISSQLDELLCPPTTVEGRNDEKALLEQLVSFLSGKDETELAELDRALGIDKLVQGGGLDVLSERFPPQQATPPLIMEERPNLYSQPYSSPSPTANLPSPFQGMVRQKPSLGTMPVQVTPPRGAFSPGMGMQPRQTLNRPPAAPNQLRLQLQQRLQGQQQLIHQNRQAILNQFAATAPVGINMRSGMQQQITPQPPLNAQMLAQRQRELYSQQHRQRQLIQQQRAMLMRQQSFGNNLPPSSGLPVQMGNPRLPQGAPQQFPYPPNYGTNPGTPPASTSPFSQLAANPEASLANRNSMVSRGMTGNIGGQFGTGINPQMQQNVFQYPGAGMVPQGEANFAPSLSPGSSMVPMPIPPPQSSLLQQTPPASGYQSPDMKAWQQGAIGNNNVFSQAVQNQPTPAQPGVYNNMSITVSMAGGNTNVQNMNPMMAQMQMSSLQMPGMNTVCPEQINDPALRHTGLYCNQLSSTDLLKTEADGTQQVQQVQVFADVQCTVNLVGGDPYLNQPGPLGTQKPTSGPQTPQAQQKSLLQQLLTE

[4] = VP16 transactivation inhibitors, counter-screen for SRC1 inhibitor project, cell-based, luminescence, high throughput (AID 588824; in the data active = inhibition above about 25%); settings: cell-based VP16 transactivation luciferase luminescence; at 3.6 µM; stronger effect = higher value
[5] = StAR promoter reporter inhibitors, counter-screen for LRH-1 inverse agonist project, cell-based, luminescence, high throughput (AID 651611; in the data active = inhibition above about 28%); settings: StAR promoter luciferase reporter counterscreen, at 3.6 µM, stronger effect = higher value
[6] = target: Nuclear receptor subfamily 5 group A member 2 (Homo sapiens) (UniProt O00482); assay: LRH-1 (NR5A2) inverse agonists, retest, confirmation, cell-based, luminescence (AID 651613; in the data active = inhibition above about 42%;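 also: HEK293T cells co-transfected with LRH-1 and StAR promoter luciferase reporter; 0% = vehicle wells and 100% = parental cells lacking receptor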); settings: cell-based LRH-1 luciferase reporter, inverse agonism; at 3.6 µM; stronger effect = higher value
Sequence of Nuclear receptor subfamily 5 group A member 2 (Homo sapiens) (O00482 whole entry, looked up): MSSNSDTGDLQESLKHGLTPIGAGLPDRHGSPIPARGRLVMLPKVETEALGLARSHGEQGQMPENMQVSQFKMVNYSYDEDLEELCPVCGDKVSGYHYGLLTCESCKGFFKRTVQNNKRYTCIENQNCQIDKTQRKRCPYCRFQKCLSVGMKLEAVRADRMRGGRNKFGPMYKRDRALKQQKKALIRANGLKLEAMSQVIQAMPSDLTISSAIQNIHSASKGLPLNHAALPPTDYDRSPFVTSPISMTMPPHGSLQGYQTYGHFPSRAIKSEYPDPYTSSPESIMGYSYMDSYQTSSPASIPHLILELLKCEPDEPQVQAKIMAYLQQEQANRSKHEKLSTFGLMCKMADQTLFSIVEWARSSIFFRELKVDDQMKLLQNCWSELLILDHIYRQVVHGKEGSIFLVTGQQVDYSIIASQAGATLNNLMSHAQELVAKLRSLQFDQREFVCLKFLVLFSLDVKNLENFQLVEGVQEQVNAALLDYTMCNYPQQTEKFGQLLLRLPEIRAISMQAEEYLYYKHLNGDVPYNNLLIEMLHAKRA

[7] = target: Steroidogenic factor 1 (Homo sapiens) (UniProt Q13285); assay: SF1 (NR5A1) inverse agonists, counter-screen for LRH-1 inverse agonist project, cell-based, luminescence, high throughput (AID 651614; in the data active = inhibition above about 44%;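 also: cells cotransfected with StAR promoter reporter and SF1 expression vector; 0% = vehicle on cells with receptor and 100% = vehicle on cells lacking receptor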); settings: cell-based SF1 luciferase reporter, at 3.6 µM, stronger effect = higher value
Sequence of Steroidogenic factor 1 (Homo sapiens) (Q13285 whole entry, looked up, the tested form may be a part): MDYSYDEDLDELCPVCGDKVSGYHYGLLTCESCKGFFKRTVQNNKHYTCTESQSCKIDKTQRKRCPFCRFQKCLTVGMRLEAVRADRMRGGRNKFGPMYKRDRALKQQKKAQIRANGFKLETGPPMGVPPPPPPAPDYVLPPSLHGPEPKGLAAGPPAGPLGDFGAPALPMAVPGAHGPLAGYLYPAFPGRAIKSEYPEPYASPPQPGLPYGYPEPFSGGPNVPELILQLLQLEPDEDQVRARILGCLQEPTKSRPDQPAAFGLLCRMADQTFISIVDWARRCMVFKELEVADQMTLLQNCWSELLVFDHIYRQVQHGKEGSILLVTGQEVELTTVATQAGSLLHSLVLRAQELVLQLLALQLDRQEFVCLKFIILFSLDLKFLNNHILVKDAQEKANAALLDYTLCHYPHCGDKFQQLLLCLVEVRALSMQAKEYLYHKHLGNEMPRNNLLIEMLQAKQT

[8] = VP16 transactivation reporter inhibitors, counter-screen for LRH-1 inverse agonist project, cell-based, luminescence, high throughput (AID 651615; in the data active = inhibition above about 33%); settings: Gal4-VP16 luciferase reporter cells, at 3.6 µM, stronger effect = higher value
[9] = system: transactivating tegument protein VP16 (Human herpesvirus 1); assay: VP16 transactivation reporter inhibitors, counter-screen for SRC2 inhibitor project, cell-based, luminescence, single concentration (AID 652007; in the data active = inhibition above about 36%); settings: cell-based VP16 transactivation luciferase reporter, at 8.9 µM, stronger effect = higher value
[10] = target: Nuclear receptor coactivator 2 (Homo sapiens) (UniProt Q15596); assay: SRC2 coactivator transcriptional activity inhibitors, confirmation, cell-based, luminescence, HEK293, triplicate (AID 652008;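 active = mean inhibition above 46.5%, the solvent-only control mean plus 3 SD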;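 also: 0% = DMSO-treated cells and 100% = Gossypol at 36 µM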); settings: HEK293 GAL4-SRC2 luciferase reporter, at 8.9 µM, stronger effect = higher value
[11] = growth loss of phage-infected RecBCD+ E. coli, confirmation, RecBCD inhibitor project, absorbance, E. coli V66, T4 gene 2 phage (AID 651982;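 active = mean inhibition over triplicates exceeding the hit threshold derived in the original primary screen, cut at about 11% in these data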); settings: E. coli V66 + T4 2- phage, growth OD; at 11.9 µM; stronger effect = higher value
[12] = E. coli viability inhibition, counter-screen for RecBCD inhibitor project, absorbance, high throughput (AID 651983; in the data active = inhibition above about 20%;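 also: E. coli strain V66 grown with compound alone and no phage infection; 0% = bacteria with DMSO vehicle only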); settings: absorbance (OD) growth, at 11.9 µM, stronger effect = higher value
[13] = growth loss of phage-infected AddAB-carrying E. coli, confirmation, counter-screen for RecBCD inhibitor project, absorbance, E. coli V3065, T4 phage (AID 651984;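 active = mean inhibition above the solvent-only control wells' mean plus 3 SD, cut at about 22% in these data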;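 also: higher means less bacterial growth from phage killing when AddAB is blocked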); settings: E. coli expressing H. pylori AddAB + T4 phage, OD growth; at 11.9 µM; stronger effect = higher value; gene 2 mutant T4, recBCD-deleted host
[14] = Gal4-VP16 luciferase reporter inhibitors, counter-screen for COUP-TFII antagonist project, cell-based, luminescence, HEK293 (AID 687007; in the data active = inhibition above about 13%); settings: at 8.5 µM, stronger effect = higher value
[15] = target: COUP transcription factor 2 (Homo sapiens) (UniProt P24468); assay: NR2F2 transcriptional activity inhibitors, confirmation, cell-based, luciferase reporter, HEK293, triplicate (AID 687008;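 active = mean inhibition over three repeats above a set limit taken from the earlier primary screen, cut at about 38% in these data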;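 also: 100% = cells given the luciferase reporter alone without the COUP-TF2 vector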); settings: HEK293 NGFI-A luciferase reporter, luminescence; at 8.5 µM; stronger effect = higher value
Sequence of COUP transcription factor 2 (Homo sapiens) (P24468 whole entry, looked up): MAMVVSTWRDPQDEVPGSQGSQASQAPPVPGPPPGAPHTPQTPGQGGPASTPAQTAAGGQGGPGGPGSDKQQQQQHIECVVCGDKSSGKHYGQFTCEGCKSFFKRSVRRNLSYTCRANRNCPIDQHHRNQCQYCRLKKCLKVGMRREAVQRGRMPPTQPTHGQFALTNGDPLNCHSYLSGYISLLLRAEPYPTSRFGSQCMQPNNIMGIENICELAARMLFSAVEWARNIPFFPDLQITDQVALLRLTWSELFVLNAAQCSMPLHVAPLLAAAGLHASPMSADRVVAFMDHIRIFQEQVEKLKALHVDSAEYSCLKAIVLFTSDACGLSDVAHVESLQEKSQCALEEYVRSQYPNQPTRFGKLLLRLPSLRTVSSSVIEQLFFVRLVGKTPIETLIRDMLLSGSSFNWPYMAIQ

Measured: inhibition

O=[N+]([O-])c1nn(-c2ccc3c(c2)OCCO3)n(O)c1=Nc1ccccc1
inactive: [2] -12.3% | [4] 16.2% | [9] 35.2%
active: [1] 81% | [3] 70.5% | [5] 68.9% | [6] 44.6% | [7] 66.5% | [8] 33.9% | [10] 91.4%

COc1cc(C(=O)/C=C/c2cccnc2)c([N+](=O)[O-])cc1OC
active: [2] 45.3% | [4] 48.8% | [5] 59.3% | [6] 59.1% | [7] 56.7% | [8] 68.5%
inactive: [1] 33.2% | [3] 29.4% | [9] 18.2% | [10] 45.8%

CC[C@H](C)[C@@H]1NC(=O)[C@@H](CC(C)C)NC(=O)[C@H](C(C)C)NC(=O)[C@H]2CSSC[C@H](NC1=O)C(=O)N2 (cyclo(C[dC]V[dL]I); disulfide 1-2)
active: [1] 99.9% | [2] 98.3% | [3] 99.6% | [4] 98% | [5] 96% | [6] 109% | [7] 97.7% | [8] 97.5% | [9] 98.3% | [10] 99.6%

N#Cc1sc2nccc(Nc3ccccc3)c2c1N
inactive: [9] 4.1%
active: [1] 87.1% | [2] 62.4% | [3] 62.9% | [4] 58.6% | [5] 32.5% | [6] 66.4% | [7] 48.8% | [8] 79.6% | [10] 52.2%

COC1=CC(=O)c2c(ccc3ncnc(N)c23)C1=O
inactive: [3] -4.46%
active: [1] 60.8% | [2] 65.1% | [4] 64.3% | [5] 62.4% | [6] 82.8% | [7] 84.6% | [8] 82.1% | [9] 37.5% | [10] 69.5%

Brc1cccc(CSc2nnc(-c3ccncc3)o2)c1
active: [1] 45.8% | [2] 35.2% | [4] 26.9%
inactive: [3] 44.4% | [9] 0.08% | [10] 27.6%

Cc1ccc(/C=N/NC(=O)C2=NNC(c3ccccc3)(c3ccccc3)C2)c(O)c1
inactive: [3] 45.4% | [11] 3.86% | [12] 5.88% | [13] 5.05%
active: [1] 71.4% | [2] 57.5% | [4] 51.8%

CC1(Cc2ccc(Cl)cc2)C(=O)Nc2ccc(-c3cccnc3)cc21 (centres undefined)
active: [1] 73.7% | [2] 49.3% | [3] 59.2% | [4] 52.8% | [10] 53.2%
inactive: [9] 6.39%

COC(=O)Cc1[nH]n(-c2nc3ccccc3s2)c(=O)c1C(C)=Nc1ccc(OC)cc1
active: [1] 85.2% | [2] 78.4% | [3] 71.8% | [4] 73.8% | [9] 91.5% | [10] 93.9%

CN(C)C=Nc1ncc2c3ccccc3n(CCN(C)C)c2c1C#N
inactive: [9] -1.55% | [10] 9.25%
active: [1] 48.6% | [2] 29.9% | [3] 48.9% | [4] 33.2%

COc1ccc(C(=O)CN2C(=O)c3ccccc3S2(=O)=O)cc1
active: [1] 57.4% | [2] 57.1% | [4] 55.6% | [9] 72.1% | [10] 78.4%
inactive: [3] -21.8%

CC(C)(C)C(=O)Nc1ccc(NC(=O)c2ccco2)nc1
inactive: [3] 39.4% | [6] 15.6%
active: [1] 69.9% | [2] 64.1% | [4] 39.8% | [5] 56.1% | [7] 59.4% | [8] 36.7% | [9] 72.7% | [10] 92.8%

Cc1ccc(OCC(=O)c2cc(C)n(-c3ccccc3)c2C)c([N+](=O)[O-])n1
inactive: [1] 38.5% | [2] -20.9% | [3] 29.1% | [4] -31.4% | [9] -12.8%
active: [10] 83.3%

Cn1nc(C(F)(F)F)c(C#N)c1N1CCN(c2ccccc2)CC1
inactive: [3] 35.6% | [4] 19.3% | [9] 4.83% | [10] 27.6%
active: [1] 56.3% | [2] 31.5%

O[C@@H]1[C@@H](O)C=C2CCN3Cc4cc5c(cc4[C@H]1C23)OCO5 (some centres undefined)
active: [1] 84.3% | [2] 77.5% | [3] 48.1% | [4] 76.7% | [6] 105% | [7] 93.4%
inactive: [9] 15.7% | [10] -13.8%

Nc1nc(=S)c2ncn([C@@H]3O[C@H](CO)[C@@H](O)[C@H]3O)c2[nH]1
active: [1] 67.6% | [4] 29.9% | [6] 77.2% | [7] 48.2%
inactive: [2] 23.3% | [3] 11.8%

CCCN(CC)c1ncnc2[nH]ncc12
active: [1] 72.3% | [2] 52.6% | [3] 71.4% | [4] 50.1% | [6] 45% | [8] 69.2%
inactive: [5] 25.9% | [7] 37.1% | [9] -9.97% | [10] 43.2%

CC1(C)CC(N2CCN(C(c3ccccc3)c3ccccc3)CC2)=CC(=[N+]2CCCCC2)C1
active: [1] 91% | [2] 87.8% | [3] 69.5% | [4] 87.8% | [5] 80.6% | [6] 110% | [7] 94.8% | [8] 94.7% | [14] 24.1% | [15] 86.3%

CCCC(=O)NC(c1ccc(Cl)cc1Cl)c1ccc2cccnc2c1O (centres undefined)
inactive: [1] 34.5% | [2] 28.6% | [3] 45.7% | [9] 0.83% | [10] 17.2%
active: [4] 48%

COc1cc([C@@H]2c3cc4c(cc3[C@@H](O[C@@H]3O[C@@H]5CO[C@@H](C)O[C@H]5[C@H](O)[C@H]3O)[C@H]3COC(=O)[C@H]23)OCO4)cc(OC)c1O
active: [1] 64.4% | [3] 62.5% | [6] 69.3% | [7] 44.6%
inactive: [2] 8.66% | [4] 6.22%

CC(=O)c1sc(NC(=O)C2(F)C(F)(F)C(F)(F)C(F)(F)C(F)(F)C2(F)F)nc1C
inactive: [9] 4.16% | [10] 23.9%
active: [1] 66.5% | [2] 79% | [3] 60.4% | [4] 84.5%

S=c1[nH]nc(C2CCCCC2)n1/N=C/c1ccncc1
active: [1] 75.2% | [2] 60.4% | [3] 64.6% | [4] 60.1% | [10] 51.4%
inactive: [9] 10.3%

c1cc2c(cc1C1=NNC(=NC3CC3)SC1)OCCO2
inactive: [3] 15.5%
active: [1] 52.8% | [2] 46.4% | [4] 38% | [9] 59.7% | [10] 79.5%

Cc1cc(N2CCOCC2)c2c(N)c(Br)cc(C)c2n1
inactive: [9] -7.31%
active: [1] 71.8% | [2] 59% | [3] 76.3% | [4] 60.3% | [10] 54.8%

CC1=C(C(=O)OCc2ccc3c(c2)OCO3)C(c2ccc(Cl)cc2)NC(=O)N1 (centres undefined)
active: [1] 86% | [2] 74.7% | [3] 69.2% | [4] 74.8%
inactive: [9] 29.9% | [10] 46.3%

Cc1ccc(C(=O)O/N=C(\N)c2ccccn2)c(Cl)c1
inactive: [1] 28.7% | [2] 11.1% | [3] -47.4% | [4] -23.7% | [5] -22.8% | [6] -86.9% | [7] 4.43% | [8] -54.1%
active: [9] 50.6% | [10] 70.8%

COc1cccc(NC(=O)Nc2nc(-c3ccc(OC)c(OC)c3)cs2)c1
inactive: [3] 37.4%
active: [1] 81.3% | [2] 73.5% | [4] 74% | [9] 89.7% | [10] 92.9%

CCOC(=O)NNC(=O)CCn1c2c(c3ccccc31)CCCC2
inactive: [9] 1.39% | [10] 39.1%
active: [1] 54.1% | [2] 43.4% | [3] 51.3% | [4] 37%

Cc1c(/C(O)=C2/C(=O)C(=O)N(CCN3CCOCC3)C2c2ccco2)cnn1-c1ccccc1 (centres undefined)
inactive: [1] 23.3% | [2] 5.75% | [3] -20.6% | [4] -37.5% | [9] -7.38% | [10] 39%

O=C(NC1CCCCC1)C(c1cccnc1)N(C(=O)CCl)c1ccc(F)cc1 (centres undefined)
active: [1] 78.3% | [2] 65.9% | [4] 65.1% | [9] 64.5% | [10] 64.8%
inactive: [3] 20.8%

O=C(CC1CS(=O)(=O)CC1CC(=O)Nc1ccc2c(c1)OCCO2)Nc1ccc2c(c1)OCCO2 (centres undefined)
active: [9] 46.5% | [10] 57%
inactive: [1] 37.1% | [2] -5.19% | [3] -14.1% | [4] -21.8% | [5] -26.2% | [6] -91.7% | [7] -43.4% | [8] -53.8%

COc1ccc(-n2c(C)c([N+](=O)[O-])c3ccc(O)c(CN4CCCCC4)c32)cc1
active: [1] 47.4% | [2] 30.5% | [3] 54.9% | [4] 39.5% | [10] 48.4%
inactive: [9] 4.57%

Cn1nc(C(F)(F)F)c(C#N)c1N1CCN(c2ccc(F)cc2)CC1
inactive: [1] 36.7% | [3] 36.7% | [4] 25.1% | [9] -6.8%
active: [2] 31.8% | [10] 48.8%

CCc1c(C)nc2ccc(Br)cc2c1SCCC#N
active: [1] 58.4% | [2] 44.3% | [3] 66.9% | [4] 33.5%
inactive: [9] 9.39% | [10] 34.7%

C=C1C(=O)OC2CC1C(O)CC(C)=CCCC(C)=CC(O)CC2C (centres undefined)
inactive: [1] 22.9% | [3] 27.9% | [9] 23.9%
active: [2] 42.7% | [4] 49.7% | [10] 50.8%

O=C1NC(=S)N/C1=C\c1cccnc1
inactive: [9] 0.14% | [10] 44%
active: [1] 49.2% | [2] 36.6% | [3] 52.9% | [4] 33.3%

— PubChem BioAssay
